Experimental data reported in PubChem BioAssay (NCATS).
“And” between values parts separate entries of the source, which are not always exact repeats. Identical values can stand only once. Results filed as inconclusive are left out. Where a structure was tested more than once in an assay, its records may differ in their call. The source made the active and inactive calls. Unless noted, calls follow the shape of the dose curve; as a rule, active = well fitted curve in the direction sought with a large enough effect; inconclusive = small, poorly fitted or top-dose-only effect, or another doubt; inactive = no such curve, though single readings can be large; an effect the other way counts as inactive or inconclusive.

Columns and labels:
[1] = target: Glucocorticoid receptor (Homo sapiens) (UniProt P04150); assay: GR-EFC Redistribution (AID 451; calls by dose curve; also: potency is read from the fitted curve at half-maximal effect); settings: CHO-K1 GR-EFC translocation, beta-gal luminescence, 2 h
Glucocorticoid receptor (Homo sapiens), sequence (P04150 whole entry, looked up, the tested form may be a part): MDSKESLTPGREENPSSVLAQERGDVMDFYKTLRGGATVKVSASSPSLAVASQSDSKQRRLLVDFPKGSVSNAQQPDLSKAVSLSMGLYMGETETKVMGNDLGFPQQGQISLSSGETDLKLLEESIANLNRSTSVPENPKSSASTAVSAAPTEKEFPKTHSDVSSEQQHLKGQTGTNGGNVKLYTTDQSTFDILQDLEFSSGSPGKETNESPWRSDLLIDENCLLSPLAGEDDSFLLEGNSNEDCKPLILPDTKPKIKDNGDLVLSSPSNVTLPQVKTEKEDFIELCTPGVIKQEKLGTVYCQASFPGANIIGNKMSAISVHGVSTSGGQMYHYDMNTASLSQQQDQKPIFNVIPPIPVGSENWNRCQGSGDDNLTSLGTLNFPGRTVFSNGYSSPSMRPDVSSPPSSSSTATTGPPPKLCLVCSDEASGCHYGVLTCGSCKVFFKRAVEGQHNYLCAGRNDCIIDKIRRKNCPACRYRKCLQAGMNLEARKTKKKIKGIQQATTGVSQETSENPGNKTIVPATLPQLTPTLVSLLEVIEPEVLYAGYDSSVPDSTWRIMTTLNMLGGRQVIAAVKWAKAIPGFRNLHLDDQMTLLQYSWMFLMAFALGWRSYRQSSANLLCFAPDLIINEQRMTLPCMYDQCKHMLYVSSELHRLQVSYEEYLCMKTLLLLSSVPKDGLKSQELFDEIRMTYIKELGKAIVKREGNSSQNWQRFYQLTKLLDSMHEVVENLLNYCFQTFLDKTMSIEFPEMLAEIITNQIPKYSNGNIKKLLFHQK
Summary of the method: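 Translocation of GR-ED fusion to nuclear EA restores b-gal, read by luminescence after 1 h room-temperature detection. Engineered CHO-K1 biosensor cells, 1,000/well, exposed 2 h at 37 C to titrations up to 46 uM final.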

[2] = Confirmation and Secondary Assay for Modulators of Hemoglobin Beta Chain Splicing at IVS2 654 locus (AID 910);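 also: HeLa cells stably carrying EGFP split by mutant beta-globin IVS2-654 intron; per-well total GFP intensity by laser scanning cytometry after 2-day treatment; % of control where 0% means no effect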
Summary of the method: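 Readout: per-well total peak green fluorescence (488 nm ex, 500–520 nm em) from objects 5–250 µm, reflecting correct splicing of an EGFP-654 reporter. Compounds were applied for 2 days at 37 °C to overnight-plated HeLa EGFP-654 cells; controls were DMSO and 500 nM IVS2-654 PNA.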

[3] = Confirmation and Secondary Assay for Modulators of Hemoglobin Beta Chain Splicing at IVS2 705 locus (AID 930);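 also: HeLa cells stably expressing the EGFP-705 splicing reporter; % of control where 0% means no effect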
Summary of the method: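 HeLa cells stably carrying EGFP interrupted by mutant beta-globin IVS2-705 intron (CMV-driven) were seeded at 500 cells/well, treated next day with compound for 2 days at 37C; corrected splicing restores EGFP, read as total peak GFP intensity per well.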

[4] = qHTS Assay for Lipid Storage Modulators (AID 1519; calls by dose curve); settings: Drosophila S3 cells, BODIPY lipid droplet/cell ratio, laser cytometry, cells loaded with oleic acid
Summary of the method: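 Cells seeded at 5,000 per well were treated with compounds over a concentration series and loaded with oleic acid (400 uM, as added). Lipid droplet fluorescence (488 nm excitation, 500-530 nm channel) was read by laser-scanning cytometry and normalized to 20 uM Triacsin C.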

[5] = target: Ubiquitin carboxyl-terminal hydrolase 1 (Homo sapiens) (UniProt O94782); assay: Inhibitors of USP1/UAF1: Pilot qHTS (AID 504865);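 also: rhodamine fluorescence freed from ubiquitin-rhodamine substrate followed over time; top concentration of the series differs between compounds; % is scaled to controls: 0 for no effect and ±100 for the full control effect; nearly all actives have a fitted effect of over 35% in size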
Ubiquitin carboxyl-terminal hydrolase 1 (Homo sapiens), sequence (O94782 whole entry, looked up): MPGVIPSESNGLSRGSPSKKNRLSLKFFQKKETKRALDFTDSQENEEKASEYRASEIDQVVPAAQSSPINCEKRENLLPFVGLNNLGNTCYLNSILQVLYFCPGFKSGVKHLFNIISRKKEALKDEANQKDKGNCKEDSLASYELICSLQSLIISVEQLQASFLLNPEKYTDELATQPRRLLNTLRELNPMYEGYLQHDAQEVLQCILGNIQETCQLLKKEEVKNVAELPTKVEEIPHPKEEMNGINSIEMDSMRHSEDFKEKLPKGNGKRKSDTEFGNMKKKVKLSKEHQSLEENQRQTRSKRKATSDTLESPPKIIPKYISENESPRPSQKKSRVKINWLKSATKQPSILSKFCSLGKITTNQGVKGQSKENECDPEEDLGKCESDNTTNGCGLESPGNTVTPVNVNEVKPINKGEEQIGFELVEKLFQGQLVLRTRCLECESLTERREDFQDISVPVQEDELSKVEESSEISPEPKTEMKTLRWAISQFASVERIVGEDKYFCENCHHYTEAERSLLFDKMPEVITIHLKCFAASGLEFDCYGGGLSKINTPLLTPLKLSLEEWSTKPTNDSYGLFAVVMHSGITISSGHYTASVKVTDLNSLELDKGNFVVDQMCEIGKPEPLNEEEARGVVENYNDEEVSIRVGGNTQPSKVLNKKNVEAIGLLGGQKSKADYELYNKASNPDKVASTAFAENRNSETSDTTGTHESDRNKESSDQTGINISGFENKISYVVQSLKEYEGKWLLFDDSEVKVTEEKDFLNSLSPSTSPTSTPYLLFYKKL
Summary of the method: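 Kinetic fluorescence assay: 1nM USP1/UAF1, 15 min compound preincubation, then 150nM Ub-Rho; 480/540 nm.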

[6] = test system: Zika virus NS2B-NS3 protease; assay: Primary screen GU AMC qHTS for Zika virus inhibitors (AID 1347154);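 also: 0% = no-inhibitor control and -100% = no-enzyme control; nearly all actives have a fitted effect of over 70% in size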
Summary of the method: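 Fluorogenic AMC-substrate cleavage by noncovalent NS2B-NS3 protease complex (25 nM, pH 8.0 Tris buffer with Tween 20) followed for 15 minutes at room temperature (~20% conversion). Percent inhibition from ex340/em450 signal change, fitted by 4-parameter Hill equation.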

[7] = Primary qHTS for small molecule stabilizers of the endoplasmic reticulum resident proteome: Secreted ER Calcium Modulated Protein (SERCaMP) assay (AID 1508630); also: % is scaled to controls: 0 for no effect and ±100 for the full control effect
Summary of the method: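 GLuc-SERCaMP-expressing SH-SY5Y cells, pretreated 16 h with compound, are challenged with thapsigargin to empty ER calcium stores; after 4 h, coelenterazine is added directly to the medium and luminescence is imaged.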

[8] = target: Cytochrome P450 1A2 (Homo sapiens) (UniProt P05177); assay: p450-cyp1a2 (AID 410; calls by dose curve; also: potency is read from the fitted curve at half-maximal effect;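 as to activity change, negative = inhibition: -100% = full effect of reference inhibitor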)
Cytochrome P450 1A2 (Homo sapiens), sequence (P05177 whole entry, looked up): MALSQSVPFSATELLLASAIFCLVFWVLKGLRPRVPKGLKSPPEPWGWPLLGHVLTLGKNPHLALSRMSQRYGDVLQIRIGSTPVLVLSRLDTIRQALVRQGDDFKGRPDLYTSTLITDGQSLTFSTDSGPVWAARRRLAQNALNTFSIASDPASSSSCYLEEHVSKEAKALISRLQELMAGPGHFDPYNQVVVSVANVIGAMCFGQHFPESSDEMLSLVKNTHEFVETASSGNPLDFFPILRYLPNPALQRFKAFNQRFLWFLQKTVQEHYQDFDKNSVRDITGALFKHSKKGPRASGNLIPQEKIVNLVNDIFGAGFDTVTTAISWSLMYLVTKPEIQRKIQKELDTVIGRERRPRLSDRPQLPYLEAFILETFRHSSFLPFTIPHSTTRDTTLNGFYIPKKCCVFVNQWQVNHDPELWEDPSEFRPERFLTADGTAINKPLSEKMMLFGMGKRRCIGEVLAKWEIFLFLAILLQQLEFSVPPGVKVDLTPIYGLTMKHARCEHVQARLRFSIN
Summary of the method: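 Inhibition was calculated relative to 57 uM furafylline (full inhibition). The reaction used human CYP1A2 at 20nM with Luciferin-ME at its Km, 100uM, driven by an NADPH-regenerating system for 60 min at room temperature.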

[9] = target: Glucocorticoid receptor (Homo sapiens) (UniProt P04150); assay: GR-GFP Redistribution (AID 450;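 active = compounds whose dose series gives a full or clear partial fitted curve of increased nuclear translocation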; also: potency is read from the fitted curve at half-maximal effect); settings: U2OS GR-GFP nuclear translocation, laser cytometry, 2 h
[10] = target: Mitogen-activated protein kinase 10 (Mus musculus) (UniProt Q61831); assay: JNK3 AlphaScreen Assay (AID 530; active = well fitted curve in either direction with a large enough effect, not every such curve was filed as active;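 also: kinase came from lysate of stimulated human HepG2 cells; signal reports phosphorylation of biotinylated GST-cJun 1-79 at Ser73 with 10 µM ATP; % is scaled to controls: 0 for no effect and ±100 for the full control effect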)
Summary of the method: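 Room-temperature AlphaScreen kinase assay; pre-activated HepG2 lysate as JNK3 source, biotin-GST-cJun(1-79) substrate, 10 uM ATP, compound 15 min preincubation.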

[11] = target: 3',5'-cyclic-AMP phosphodiesterase 4B (Homo sapiens) (UniProt Q07343); assay: qHTS Assay for Inhibitors of PDE-IV (AID 607; active = well fitted activation curve with a large enough effect in the main read-out, with a control signal flat, not every such curve was filed as active; also: % of control where 0% means no effect)
3',5'-cyclic-AMP phosphodiesterase 4B (Homo sapiens), sequence (Q07343 whole entry, looked up): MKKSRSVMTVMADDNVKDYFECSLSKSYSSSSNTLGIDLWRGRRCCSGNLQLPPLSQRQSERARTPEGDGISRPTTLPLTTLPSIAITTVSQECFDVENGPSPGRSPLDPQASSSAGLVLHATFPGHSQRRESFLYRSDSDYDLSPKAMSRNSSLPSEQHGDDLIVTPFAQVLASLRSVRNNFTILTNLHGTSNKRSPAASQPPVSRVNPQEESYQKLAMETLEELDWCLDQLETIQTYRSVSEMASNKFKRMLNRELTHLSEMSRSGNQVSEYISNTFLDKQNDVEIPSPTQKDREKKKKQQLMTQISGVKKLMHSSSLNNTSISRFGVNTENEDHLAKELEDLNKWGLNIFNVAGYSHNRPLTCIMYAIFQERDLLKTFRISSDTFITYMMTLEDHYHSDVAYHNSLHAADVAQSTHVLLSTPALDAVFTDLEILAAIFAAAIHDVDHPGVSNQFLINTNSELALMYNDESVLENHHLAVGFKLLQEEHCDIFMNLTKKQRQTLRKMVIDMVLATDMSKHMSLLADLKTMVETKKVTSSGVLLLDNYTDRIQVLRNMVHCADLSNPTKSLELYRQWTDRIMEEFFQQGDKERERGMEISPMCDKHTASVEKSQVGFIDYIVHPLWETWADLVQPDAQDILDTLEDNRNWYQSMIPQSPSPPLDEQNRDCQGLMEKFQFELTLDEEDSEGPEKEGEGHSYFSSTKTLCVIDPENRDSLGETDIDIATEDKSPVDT
Summary of the method: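 The readout is membrane depolarisation from a cAMP-sensing CNG channel, detected with a potential dye at ex 535/em 590. Cells were HEK293-derived (endogenous PDE-IV) at 1000 cells/well, titrated up to 22.9 uM final.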

[12] = target: Cytochrome P450 3A4 (Homo sapiens) (UniProt P08684); assay: qHTS Assay for Activators of Cytochrome P450 3A4 (AID 885); also: nearly all actives have a fitted effect of over 65% in size
Cytochrome P450 3A4 (Homo sapiens), sequence (P08684 whole entry, looked up): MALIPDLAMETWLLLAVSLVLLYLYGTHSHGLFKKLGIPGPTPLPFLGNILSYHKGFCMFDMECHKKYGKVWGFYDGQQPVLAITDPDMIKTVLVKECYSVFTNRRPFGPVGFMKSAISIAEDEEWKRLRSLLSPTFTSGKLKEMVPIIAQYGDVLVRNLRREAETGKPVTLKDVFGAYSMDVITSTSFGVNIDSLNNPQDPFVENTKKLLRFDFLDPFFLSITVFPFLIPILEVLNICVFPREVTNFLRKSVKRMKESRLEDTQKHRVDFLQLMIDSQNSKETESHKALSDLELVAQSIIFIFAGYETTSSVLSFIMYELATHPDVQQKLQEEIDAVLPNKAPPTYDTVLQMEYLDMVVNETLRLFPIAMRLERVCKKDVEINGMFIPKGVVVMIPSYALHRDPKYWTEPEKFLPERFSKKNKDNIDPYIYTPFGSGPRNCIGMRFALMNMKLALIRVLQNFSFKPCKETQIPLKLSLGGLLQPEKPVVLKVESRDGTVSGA
Summary of the method: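 Steps: enzyme/substrate mix dispensed; compound added, 10 min RT; NADPH regeneration solution added, 60 min RT; luciferin detection buffer stops reaction; 20 min later luminescence measured.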

[13] = target: DNA dC->dU-editing enzyme APOBEC-3G (Homo sapiens) (UniProt Q9HC16); assay: qHTS for inhibitors of Vif-A3G interactions: Validation (AID 588379); also: 0% is about no effect
DNA dC->dU-editing enzyme APOBEC-3G (Homo sapiens), sequence (Q9HC16 whole entry, looked up): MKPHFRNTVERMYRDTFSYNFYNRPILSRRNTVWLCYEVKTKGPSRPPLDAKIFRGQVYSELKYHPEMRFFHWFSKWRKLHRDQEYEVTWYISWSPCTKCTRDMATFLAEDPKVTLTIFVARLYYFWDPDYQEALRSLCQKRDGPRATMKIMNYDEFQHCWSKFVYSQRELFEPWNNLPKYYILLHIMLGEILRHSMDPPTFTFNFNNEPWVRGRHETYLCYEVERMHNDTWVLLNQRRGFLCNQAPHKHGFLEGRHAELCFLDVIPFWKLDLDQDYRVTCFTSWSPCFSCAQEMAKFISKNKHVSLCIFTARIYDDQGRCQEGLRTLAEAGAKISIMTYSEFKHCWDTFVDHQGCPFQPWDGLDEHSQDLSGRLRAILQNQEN
Summary of the method: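 HeLa cells stably expressing Vif and A3G-eYFP, 700 cells/well, incubated overnight at 37 deg C, then exposed to compound overnight at 37 deg C. Inhibition of Vif-mediated degradation read as increased yellow fluorescence (Ex 488/Em 500-530) by laser-scanning cytometry.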

[14] = target: Rap guanine nucleotide exchange factor 3 (Homo sapiens) (UniProt O95398); assay: Confirmatory qHTS for agonist of cAMP-regulated guanine nucleotide exchange factor 3 (EPAC1) (AID 1645881);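 also: EPAC1 catalysed release of BODIPY-GDP from Rap1B seen as fluorescence loss; 100% = effect of cAMP agonist control; nearly all actives have a fitted effect of over 75% in size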
[15] = target: Rap guanine nucleotide exchange factor 4 (Homo sapiens) (UniProt Q8WZA2); assay: Confirmatory qHTS for agonist of cAMP-regulated guanine nucleotide exchange factor 4 (EPAC2) (AID 1645884);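 also: nucleotide exchange releases bodipy-GDP from Rap1 and this lowers its fluorescence; % is scaled to controls: 0 for no effect and ±100 for the full control effect; nearly all actives have a fitted effect of over 65% in size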
[16] = NFAT Signaling Pathway (AID 444; active = well fitted curve in either direction with a large enough effect, not every such curve was filed as active;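 also: carbachol stimulus at about its EC50 of 1 µM final; % is scaled to controls: 0 for no effect and ±100 for the full control effect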); settings: Jurkat NFAT-bla M1, carbachol, beta-lactamase ratio, 5 h; at 38 µM (top of the series)
Summary of the method: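 Read-out: CCF4 FRET ratio (460 nm/530 nm) after 1 h RT dye loading, used for %activity and AC50 from titration series. Cells: Jurkat NFAT-β-lactamase/M1 line, treated with compound plus 1 uM carbachol for 5 h, 37 °C.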

[17] = Stat Signaling Pathway (AID 446; active = well fitted curve in either direction with a large enough effect, not every such curve was filed as active;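 also: ME-180 cervical cancer cells given 40 pM IL-6 alongside compound; SIE-controlled beta-lactamase reporter measured as 460/530 nm FRET emission ratio; % is scaled to controls: 0 for no effect and ±100 for the full control effect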)
Summary of the method: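 Screening format detects activators and inhibitors alike: ME-180 SIE-bla cells stimulated at 40 pM IL-6 for 5 hrs with compound, then dual-emission beta-lactamase read at 405 nm excitation.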

[18] = target: Guanine nucleotide-binding protein G(i) subunit alpha-1 (Homo sapiens) (UniProt P63096); assay: qHTS Assay for Inhibitors of RGS12 GoLoco Motif Activity (Green Fluorophore) (AID 879);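 also: 0% = labeled peptide with Gαi1 and full inhibition = labeled peptide alone without protein; negative values mean loss of peptide binding seen as reduced polarization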
Guanine nucleotide-binding protein G(i) subunit alpha-1 (Homo sapiens), sequence (P63096 whole entry, looked up): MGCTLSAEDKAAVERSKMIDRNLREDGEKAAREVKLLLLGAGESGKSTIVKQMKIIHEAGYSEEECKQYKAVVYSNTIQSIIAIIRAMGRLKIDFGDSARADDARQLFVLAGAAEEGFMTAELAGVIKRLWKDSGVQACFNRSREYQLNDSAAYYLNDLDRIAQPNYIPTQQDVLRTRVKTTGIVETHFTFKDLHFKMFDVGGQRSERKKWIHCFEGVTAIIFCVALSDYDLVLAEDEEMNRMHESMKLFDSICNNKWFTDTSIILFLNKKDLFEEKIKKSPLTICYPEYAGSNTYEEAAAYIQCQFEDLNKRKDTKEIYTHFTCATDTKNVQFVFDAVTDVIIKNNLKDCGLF
Summary of the method: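 Fluorescence polarization assay: 50 nM Gαi1 with 10 nM FITC-labeled RGS12 GoLoco peptide in 10 mM Tris pH 7.5, 150 mM NaCl, 0.1 mM GDP, 0.05% NP40, 10 min at room temperature with compound.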

[19] = target: Cytochrome P450 2C9 (Homo sapiens) (UniProt P11712); assay: qHTS Assay for Inhibitors and Substrates of Cytochrome P450 2C9 (AID 883); also: potency is read from the fitted curve at half-maximal effect; nearly all actives have a fitted effect of over 60% in size
Summary of the method: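 Inhibition of CYP2C9 is scored as loss of luminescence, with 57uM sulphaphenazole defining 100% inhibition. Substrate Luciferin-H is used at 100uM, equal to its KM; enzyme at 10nM in 25mM KPO4, 60 min at 37C with NADPH regeneration.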

[20] = target: Cytochrome P450 2D6 (Homo sapiens) (UniProt P10635); assay: qHTS Assay for Inhibitors and Substrates of Cytochrome P450 2D6 (AID 891);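 also: luciferin methyl ether substrate demethylated by CYP2D6 with NADPH regeneration; % is scaled to controls: 0 for no effect and ±100 for the full control effect; nearly all actives have a fitted effect of over 60% in size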
Summary of the method: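 Human CYP2D6 (5 nM) with 30 uM Luciferin-ME EGE (at Km) in 100 mM KPO4, compound preincubated 10 min, then NADPH regeneration system for 60 min at room temperature. Luciferin read by luminescence; normalized to 1.43 uM quinidine.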

[21] = qHTS Assay for Identification of Small Molecule Antagonists for NFkB Signaling Pathway (AID 895; active = well fitted inhibition curve with a large enough effect in the signal ratio, with a control signal flat, not every such curve was filed as active; the % refers to the signal ratio; also: % is scaled to controls: 0 for no effect and ±100 for the full control effect)
Summary of the method: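 Beta-lactamase reporter read-out (460 and 530 nm emission ratio, 405 nm excitation, 2 hrs substrate loading RT) after 5 hr stimulation with 10 pM TNF alpha in compound-treated NFkB-bla ME-180 cells in low-serum medium.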

[22] = target: Cytochrome P450 2C19 (Homo sapiens) (UniProt P33261); assay: qHTS Assay for Inhibitors and Substrates of Cytochrome P450 2C19 (AID 899); also: % is scaled to controls: 0 for no effect and ±100 for the full control effect; nearly all actives have a fitted effect of over 60% in size
Summary of the method: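 5nM enzyme + 10uM Luciferin-H EGE (=KM), 50mM KPO4; cpd pin-transferred, 10 min 37C; NADPH regen, 60 min 37C; stopped w/ luciferin detection reagent, 20 min; luminescence. Normalized to 57uM ketoconazole (AC100).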

[23] = qHTS Assay for Identification of Small Molecule Agonists for Thrombopoietin (TPO) Signaling Pathway (AID 917); also: % is scaled to controls: 0 for no effect and ±100 for the full control effect
Summary of the method: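 We measured Glycoprotein IIb promoter–luciferase output in IL-3-starved Ba/F3 murine cells expressing the human TPO receptor after 24 hrs at 37 C with compounds and 26 pM TPO.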

[24] = target: Muscarinic acetylcholine receptor M1 (Rattus norvegicus) (UniProt P08482); assay: qHTS Assay for Antagonists of Acetylcholine Muscarinic M1 Receptor: Kinetic Measurement of Intracellular Calcium Response (AID 943);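 also: Fluo-4 calcium signal as peak divided by basal fluorescence over 4 min; nearly all actives have a fitted effect of over 75% in size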
Summary of the method: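 Intracellular calcium flux, recorded with Fluo-4 in a kinetic plate reader, served as signal; the response to carbachol at EC80 (100 nM final) was taken as maximal over minimal fluorescence after a 10 min compound pre-incubation in rat M1-CHO cells.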

[25] = target: Pyruvate kinase (Leishmania mexicana) (UniProt Q27686); assay: qHTS Validation Assay for Inhibitors of Leishmania Mexicana Pyruvate Kinase (AID 945);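 also: 0% = DMSO only neutral control wells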
Pyruvate kinase (Leishmania mexicana), sequence (Q27686 2-499 E452W): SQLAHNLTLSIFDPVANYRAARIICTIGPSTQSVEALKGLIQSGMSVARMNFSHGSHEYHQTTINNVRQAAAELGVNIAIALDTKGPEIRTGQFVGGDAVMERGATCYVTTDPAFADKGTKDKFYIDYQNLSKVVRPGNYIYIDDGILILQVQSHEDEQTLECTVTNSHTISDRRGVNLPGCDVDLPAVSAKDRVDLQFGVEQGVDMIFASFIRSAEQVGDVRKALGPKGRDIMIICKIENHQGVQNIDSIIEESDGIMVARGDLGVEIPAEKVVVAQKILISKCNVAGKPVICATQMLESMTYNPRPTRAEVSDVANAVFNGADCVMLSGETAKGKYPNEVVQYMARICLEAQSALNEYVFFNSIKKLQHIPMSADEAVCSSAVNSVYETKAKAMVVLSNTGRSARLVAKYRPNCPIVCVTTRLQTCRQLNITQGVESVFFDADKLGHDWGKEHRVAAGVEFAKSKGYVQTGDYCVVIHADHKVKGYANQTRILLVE
Summary of the method: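 LmPYK E451W 0.2 nM; 0.5 mM PEP, 0.1 mM ADP, 7 mM MgCl2, 50 mM KCl, imidazole pH 7.2, 0.01% Tween 20, 0.05% BSA; 1 h RT; PKLight luminescence; DMSO-normalized.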

[26] = target: Alpha-galactosidase (Coffea arabica) (UniProt Q42656); assay: Counterscreen for Glucocerebrosidase Inhibitors: qHTS Assay for Coffee Bean alpha-Galactosidase at pH 4.5 (AID 957);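 also: plate controls were enzyme alone for no effect and no enzyme for full effect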
Alpha-galactosidase (Coffea arabica), sequence (Q42656 whole entry, looked up): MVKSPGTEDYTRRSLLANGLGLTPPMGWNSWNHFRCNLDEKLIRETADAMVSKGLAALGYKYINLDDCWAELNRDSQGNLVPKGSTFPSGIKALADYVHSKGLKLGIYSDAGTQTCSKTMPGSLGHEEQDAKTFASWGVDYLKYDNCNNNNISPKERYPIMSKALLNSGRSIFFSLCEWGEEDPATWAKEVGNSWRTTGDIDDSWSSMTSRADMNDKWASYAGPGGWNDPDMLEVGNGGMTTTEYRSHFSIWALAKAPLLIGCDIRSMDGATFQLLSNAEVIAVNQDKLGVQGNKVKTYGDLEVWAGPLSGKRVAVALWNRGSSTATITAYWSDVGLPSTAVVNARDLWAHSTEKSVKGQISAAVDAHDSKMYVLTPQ
Summary of the method: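 AC50 values derive from Hill-equation modeling of concentration-response data, normalized to no-enzyme and full-activity controls. The pH 4.5 citrate assay used 2 nM coffee bean enzyme and 80 uM fluorogenic substrate for 20 min.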

[27] = target: Alpha-galactosidase A (Homo sapiens) (UniProt P06280); assay: Counterscreen for Glucocerebrosidase Inhibitors: qHTS Assay for Human alpha-Galactosidase at pH 4.5 (AID 992); also: 0% is about no effect
Summary of the method: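 Concentration-response curves (0.7 nM to 77 uM final) were modeled with the Hill equation to give AC50. Reactions: 2 nM enzyme, 80 uM fluorogenic alpha-galactoside, pH 4.5 citric acid buffer, 20 min, room temperature.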

[28] = target: Alpha-galactosidase (Coffea arabica) (UniProt Q42656); assay: Counterscreen for Glucocerebrosidase Inhibitors: qHTS Assay for Coffee Bean alpha-Galactosidase at pH 5.9 (AID 998);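 also: plate controls were uninhibited enzyme for no effect and no-enzyme basal signal for full effect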
Summary of the method: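 Compounds were titrated from 0.7 nM to 77 uM against green coffee bean alpha-galactosidase (2 nM) using 80 uM fluorogenic 4-methylumbelliferyl substrate. After 20 min at room temperature, reactions were stopped at pH 10 and read by fluorescence.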

[29] = target: Muscarinic acetylcholine receptor M1 (Rattus norvegicus) (UniProt P08482); assay: qHTS Assay for Antagonists of Acetylcholine Muscarinic M1 Receptor: Measurement of IP-One Response (AID 944); also: nearly all actives have a fitted effect of over 75% in size
Summary of the method: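 Steps: plate transfected CHO-M1 cells overnight; add test compound, 10 min; add carbachol (200 nM, EC80) in stimulation buffer with LiCl; incubate 30 min; add labelled IP1 tracer and anti-IP1 antibody in lysis buffer; read HTRF after 10 min.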

Cc1ccc(C[N+](C)(C)C)o1
30.2%: max response ([4]; measured here: lipid channel max response)
inactive: Potency [1] > 46 µM | Potency [2] | outcome [3] | activity change, negative = inhibition ([4]; at 57.5 µM (top of the series)) 4.98% | Potency [5] | Potency [6] | Potency [7]
20.9%: max response ([4]; measured here: cell count channel max response)

C=C(C)CN1CC[C@@]23c4c5ccc(O)c4O[C@H]2c2[nH]c4ccccc4c2C[C@]3(O)[C@@H]1C5
inactive: Potency [8] | Potency [9] > 46 µM | Potency [1] > 46 µM | outcome [10] | Potency [11] | Potency [12] | Potency [13] | Potency [6] | Potency [7] | outcome [14] | outcome [15]

C/C(O)=C(/C#N)C(=O)Nc1cc(Br)ccc1Br
active: Potency [8] 5.01 µM and 2.51 µM | Potency [19] 7.94 µM
inactive: activity change, negative = inhibition [16] 6.53% | outcome [17] | Potency [9] > 46 µM | Potency [1] > 46 µM | Potency [11] | outcome [18] | Potency [12] | Potency [20] | Potency [21] | Potency [22] | outcome [23] | Potency [24] | outcome [25] | outcome [26] | outcome [27] | outcome [28] | Potency [13] | Potency [6] | Potency [7]

COC(=O)N1CCN(C(=O)Cc2ccc(Cl)c(Cl)c2)[C@H](CN2CCCC2)C1
> 46 µM (inactive) and 1.28 µM (active): Potency [9]
inactive: Potency [8] | activity change, negative = inhibition [16] -16% | Potency [1] > 46 µM | Potency [11] | outcome [18] | Potency [12] | Potency [21] | outcome [23] | Potency [29] | outcome [25] | outcome [26] | outcome [27] | outcome [28] | Potency [13] | Potency [6] | Potency [7]
